L3MBTL1 block = blocks human L3MBTL1; Q9Y468; AlphaScreen L3MBTL1–H3K9me1 peptide binding; Potency, µM (top dose mostly 57.1 µM), inactives show at the top dose activity, negative = inhibition, actives largely listed as inhibitors; 0.66% of 230,000 active; AID 485360; also: % is scaled to controls: 0 for no effect and ±100 for the full control effect; nearly all actives have a fitted effect of over 60% in size
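Read-out is AlphaScreen signal from streptavidin donor and nickel chelate acceptor beads (10 ug/mL final each) bridging L3MBTL1 (50 nM) and biotinylated K9-monomethylated H3(1-15) peptide (75 nM), after 30 min compound exposure at room temperature.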
Sfp inh = inhibitors of Bacillus subtilis Sfp phosphopantetheinyl transferase; 3.5% of 310,000 active; Potency, µM, without a hit: largest response in the series, negative = inhibition, hits mostly inhibitors; Q9F4F7; Biochemical Sfp PPTase activity, qHTS;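 also: the enzyme is Sfp with the accession as filed and its product quenches rhodamine fluorescence; 0% = enzyme reaction without inhibitor and -100% = no enzyme wells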
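Compounds were incubated with enzyme (final 15 nM) for 15 min at room temperature before substrate addition started the reaction. Fluorescence at 525 nm excitation, 598 nm emission was recorded immediately and after 30 minutes.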
JMJD2A Tudor = JMJD2A Tudor domain (human) inhibition. AlphaScreen JMJD2A-Tudor / H3K4me3 peptide binding. Potency, µM (highest dose often 114 µM), for the others: at the highest dose activity change, negative = inhibition, actives largely listed as inhibitors. 4.4% of 390,000 active; also: % is scaled to controls: 0 for no effect and ±100 for the full control effect; nearly all actives have a fitted effect of over 50% in size
BAZ2B block = blocks human BAZ2B | Q9UIF8 | AlphaScreen BAZ2B-H3K14Ac peptide displacement | Potency, µM (series often up to 114 µM), without a hit: at the highest dose activity change, negative = inhibition, actives largely listed as inhibitors | 4.4% of 360,000 active; also: % is scaled to controls: 0 for no effect and ±100 for the full control effect; nearly all actives have a fitted effect of over 60% in size
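AlphaScreen luminescence quantifies BAZ2B engagement of H3K14Ac peptide; the protein and biotinylated peptide are both at 50 nM final, buffer PBS pH 7.4 with 0.01% Tween-20, all steps at room temperature.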
G9a inh = G9a (human) methyltransferase inhibition | Q96KQ7 | G9a H3K9 monomethylation, AlphaScreen, 2 h | Potency, µM (series often up to 102 µM), for the others: at the highest dose activity, negative = inhibition, usual class: inhibitors | 8.8% of 350,000 active | AID 504332; also: % is scaled to controls: 0 for no effect and ±100 for the full control effect; nearly all actives have a fitted effect of over 75% in size
Target sequence (Q96KQ7 913-1193 limits assumed): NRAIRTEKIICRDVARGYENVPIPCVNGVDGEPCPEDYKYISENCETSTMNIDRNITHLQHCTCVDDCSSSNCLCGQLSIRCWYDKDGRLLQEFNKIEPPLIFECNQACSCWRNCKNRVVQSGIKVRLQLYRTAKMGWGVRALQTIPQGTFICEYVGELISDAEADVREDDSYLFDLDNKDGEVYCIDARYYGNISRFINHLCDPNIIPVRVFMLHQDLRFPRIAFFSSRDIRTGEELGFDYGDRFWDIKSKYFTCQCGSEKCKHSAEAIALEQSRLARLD
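Enzyme 20 nM + cpd, 15 min RT; add b-H3K9 pep 500 nM / SAM 20 uM; 2 h RT; anti-H3K9me1 Ab 0.5 ug/mL + SA donor / anti-rabbit acceptor beads 20 ug/mL each, 10 min; AlphaScreen read.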
HP1b binding inh = inhibitors of HP1-beta chromodomain binding to methylated histone tails; P83916; AlphaScreen HP1-beta / biotin-H3K9me3 peptide binding; Potency, µM (series often up to 114 µM), for the others: top-dose activity change, negative = inhibition, usual class: inhibitors; 0.56% of 390,000 active; also: nearly all actives have a fitted effect of over 70% in size
Target sequence (P83916 whole entry, looked up): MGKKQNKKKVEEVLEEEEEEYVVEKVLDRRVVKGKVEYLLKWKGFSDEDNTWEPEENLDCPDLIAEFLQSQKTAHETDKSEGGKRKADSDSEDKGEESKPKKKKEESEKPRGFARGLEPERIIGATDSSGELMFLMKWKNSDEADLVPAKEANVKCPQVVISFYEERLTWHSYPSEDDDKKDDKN
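AlphaScreen: HP1-beta (50 nM) preformed 30 min with biotin-H3(1-18)K9me3 peptide (50 nM) in PBS pH 7.4, 0.01% Tween-20. Compound added for 30 min at RT, then streptavidin donor/nickel chelate acceptor beads (10 ug/mL) for 30 min.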
* marks the source's active call; other numbers are inactive results; ? = inconclusive; . = not tested or not shown; ! = not active in a repeat; [ ] = dose if it differs, or a comment. Rows were chosen to be rich in hits. Some 12% of all compounds tested hit in one or more screens of this group. Calls follow the shape of the dose curve; as a rule, active = well fitted curve in the direction sought with a large enough effect; inconclusive = small, poorly fitted or top-dose-only effect, or another doubt; inactive = no such curve, though single readings can be large; an effect the other way counts as inactive or inconclusive. Potency is read from the fitted curve at half-maximal effect.

SMILES	L3MBTL1 block	Sfp inh	JMJD2A Tudor	BAZ2B block	G9a inh	HP1b binding inh
O=C1N(c2ccccc2)c2ccccc2C1(Cc1ccncc1)Cc1ccncc1	.	8.4%	-12.9%	?	12.6µM*!	32.4%
CN1CCN(NC(=O)CN2C(=O)/C(=C/c3ccccc3F)SC2=S)CC1	-1.1%	-28.5%	.	?	50.1µM*	.
O=C(Nc1ccc(Nc2ccccc2)cc1)c1ccccc1F	-7.2%	-6.5%	?	?	.	2.2%
CCOc1ccc(NC(=O)NC(C)c2c(-n3cccc3)sc3c2CCN(CC)C3)cc1 (stereo unspecified)	.	.	?	?	?	-15.2%
Cc1c(Cl)cccc1NC(=O)c1ccc2c(c1)CCN2S(=O)(=O)c1ccccc1	.	.	-2.8%	-0.8%	-2.9%[59 µM]	34.1%
N=C1/C(=C\c2ccc(OC(=O)c3ccc(F)cc3)cc2)C(=O)N=C2SC(N3CCOCC3)=NN12	.	-20.4%	1.9%	44.7µM*	-9.5%	39.5%
O=C(O)c1c[nH]c2ccc(F)cc2c1=O	3.3%	16.4%	79.4µM*	56.2µM*	17.8µM*	-2.0%
CCOc1ccc(C(=O)NCCc2csc(-c3ccc(C(F)(F)F)cc3)n2)cc1OCC	.	.	-5.5%	4.0%	20.3%[59 µM]	14.9%[57 µM]
COc1ccc(C(=O)C(CCC(CNC(C)(C)C)C(=O)c2ccc(OC)cc2)CNC(C)(C)C)cc1 (stereo unspecified)	3.2%	7.3%	-13.5%	-0.8%	-28.4%	23.7%
CC1=CC(C)(C)n2c(O)c(N=N)c3c(C)ccc1c32	-6.8%	12.2%	44.7µM*	?	50.1µM*	-16.4%[57 µM]
C[C@H]1[C@H](C)CC[C@]2(C=O)CC[C@]3(C)C(=CC[C@@H]4[C@@]5(C)C[C@@H](O)[C@H](O)[C@@](C)(CO)[C@@H]5CC[C@]43C)[C@H]12	.	43.5%	.	.	.	.
O=C(CCN1CCN(C(=O)c2ccccc2)CC1)c1ccc(Br)cc1	.	-5.0%	-14.7%	-5.0%	31.6µM*	32.0%
O=C(Nc1ccc(-n2cccn2)cc1)C1CCN(Cc2ccccn2)CC1	.	-0.3%	22.4µM*	?	35.5µM*	21.4%
COc1cc2c(cc1NC(=O)CSc1ccccn1)oc1ccccc12	3.1%	44.7µM*	-8.3%	4.3%	-5.1%[59 µM]	16.3%
O=C(/C=C/c1ccc(O)c(O)c1)NC(=O)c1ccccc1O	.	-12.3%	63.1µM*	50.1µM*	5.1%[12.7 µM]	?
COc1cc(CN2CCN(S(=O)(=O)c3ccc(F)cc3)CC2)cc(OC)c1OC	0.5%	?	7.94µM*	4.5%	7.94µM*!	?
O=C(O)c1ccccc1O	14.8%	12.3%	-3.6%	10.4%	18.6%[59 µM]	37.2%
Cc1ccccc1OCCSc1nnc(-c2ccc([N+](=O)[O-])cc2)o1	.	.	?	?	-11.6%[59 µM]	?
Clc1ccc(-c2nnc(N3CCCC3)nn2)cc1	-18.3%	5.2%	-29.7%	?	7.08µM*	?
COc1cc(CN2CC(=O)N(c3ccccc3Cl)C2=S)cc(OC)c1OC	.	-2.1%	-15.1%	1.7%	-10.7%	14.6%
O=C1C2=C(Nc3ccccc3SC2c2ccccc2C(F)(F)F)c2ccccc21 (stereo unspecified)	.	.	22.4µM*	?	11.2µM*	?
CCn1c(SCC(=O)OC)nc2sc3c(c2c1=O)CCC3	?	5.9%	50.1µM*	50.1µM*	.	?
Cc1ccc(C(=O)NCC(c2ccco2)N2CCc3ccccc32)cc1 (stereo unspecified)	-5.7%	.	?	?	50.1µM*	-23.2%
COc1cc(CN2CCN(S(=O)(=O)c3ccccc3)CC2)cc(OC)c1OC	4.7%	?	20µM*	?	28.2µM*	?
CCCSc1nc(-c2ccccc2)[nH]c1S(=O)(=O)c1ccc(C)cc1	.	.	-30.5%	-37.8%	12.6µM*	39.8%
SMILES	L3MBTL1 block	Sfp inh	JMJD2A Tudor	BAZ2B block	G9a inh	HP1b binding inh
COc1ccccc1NS(=O)(=O)c1cc(NC(=O)C2CCC2)ccc1N1CCCCC1	-7.6%	8.91µM*	?	-25.8%	3.55µM*	-32.4%
CC(C)N1C(=O)c2ccc(C(=O)O)cc2C1=O	-7.5%[11.4 µM]	12.8%	1.4%	2.0%	-26.6%[12.7 µM]	52.9%
COc1cc(/C=C2/C(=O)N(c3ccc(C)c(C)c3)N=C2C)cc([N+](=O)[O-])c1O	-2.2%[2.29 µM]	-3.9%	44.7µM*	39.8µM*	2.0%[0.501 µM]	?
CCCCN(CC)CCNC(=O)C1CCN(c2nnc(C)c3c(C)n(-c4ccc(C)cc4)nc23)CC1	.	.	-1.7%	-15.7%	?	31.1%
Cc1ccc(-c2nc(C(=O)N3CCN(c4ccccc4)CC3)c3n2CCCCC3)cc1	.	.	-3.9%	-4.4%	3.1%[59 µM]	35.0%
COC(=O)c1cc2oc3ccccc3c2n1Cc1cccc(C)c1	.	.	32.4%	58.6%	66.5%[59 µM]	99.0%
O=C1/C(=C\c2ccc(Br)o2)SC(=Nc2ccccc2)N1c1ccccc1	?	-15.5%	25.1µM*	8.91µM*	39.8µM*	-31.8%
O=C(Nc1cnn(Cc2ccc(F)cc2)c1)c1cnn2c(C(F)F)cc(-c3ccccc3)nc12	.	14.1µM*	-4.2%	-16.5%	.	25.3%
Cc1ccc(S(=O)(=O)C(CNS(=O)(=O)c2ccc(F)c(C(F)(F)F)c2)c2ccco2)cc1 (stereo unspecified)	.	.	-1.3%	-5.2%	-29.9%[59 µM]	28.0%
CC1=CC(C)(C)n2c(O)c(N=N)c3cc(C)cc1c32	-14.0%	-12.2%	50.1µM*	44.7µM*	?	?
Cc1ccc2c(=O)cc(C(=O)Nc3cccc(C(F)(F)F)c3)oc2c1C	.	.	-12.2%	1.7%	5.7%[59 µM]	5.1%
Cc1cccc(NCc2nc3ccccc3n2CCOc2ccccc2C)c1	.	.	?	?	-21.3%[59 µM]	15.0%
C/C(=N/NC(=O)CNc1ccc(C)cc1)c1ccc(Br)s1	?	-0.1%	?	-18.2%	35.5µM*	-4.6%
CCCCN(CC)CCCNC(=O)C1CCN(c2nc3ccc(CC)cc3s2)CC1	.	.	-16.4%	-1.5%	-33.8%[59 µM]	14.4%
CCn1c(SCC(=O)O)nc2sc3c(c2c1=O)CCC3	.	26.3%	?	56.2µM*	44.7µM*	-1.5%

From PubChem
